Experimental data reported in the supplement of paper PMC10849652.
Targets with a hit are over-represented here; the source holds about 7,900 in all. About 0.6% of all pairs of compound and target were hits.

How the values were obtained:
Experiment in all cases: log2 fold change, soluble protein after heating vs DMSO (PISA); higher = thermal stabilisation; K562 cells, 10 uM, 30 min; active = over 0.2 and 3.5 SD of the protein, either way, in both replicates (recomputed)
[1] = compound: Cc1ccc(NC(=O)c2ccc(CN3CC[C@H](N(C)C)C3)c(C(F)(F)F)c2)cc1Nc1nccc(-c2cncnc2)n1 [bafetinib]
How it was run: (§1)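 K562 cells (2×10^6 cells/mL) were treated with 10 μM compound for 30 min, and aliquots were heated for 3 min over 48°C-58°C. Pooled aliquots were extracted in PBS with 0.5% NP-40 at 4°C, and the supernatant after 21,000xg for 90 min was measured by TMTpro 16plex LC-MS/MS with channel sums equalised. Reported thermal stability, relative to control samples and from duplicates, is a log2 fold change.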

[2] = compound: Cc1cccc(CC(=O)N2CCc3c2ccc(-c2cn(C)c4ncnc(N)c24)c3F)n1
How it was run: as §1

[3] = compound: Cc1cn(-c2cc(NC(=O)c3ccc(C)c(Nc4nccc(-c5cccnc5)n4)c3)cc(C(F)(F)F)c2)cn1 [nilotinib]
How it was run: as §1

[4] = compound: Cc1nc(Nc2n[nH]c3c2CN(C(=O)N[C@H](CN(C)C)c2ccccc2)C3(C)C)c2sccc2n1
How it was run: as §1

[5] = compound: Cc1nc(Nc2ncc(C(=O)Nc3c(C)cccc3Cl)s2)cc(N2CCN(CCO)CC2)n1 [dasatinib]
How it was run: as §1

[6] = compound: Cc1ncc(-c2ccnc(Nc3ccc(S(C)(=O)=O)cc3)n2)n1C(C)C
How it was run: as §1

[7] = compound: Cn1cc(-c2ccc3c(c2)CCN3C(=O)Cc2cccc(C(F)(F)F)c2)c2c(N)ncnc21
How it was run: as §1

[8] = compound: Cn1cc(-c2ccc3nnc(C(F)(F)c4ccc5ncccc5c4)n3n2)cn1
How it was run: as §1

[9] = compound: Cn1cncc1[C@@](N)(c1ccc(Cl)cc1)c1ccc2c(c1)c(-c1cccc(Cl)c1)cc(=O)n2C [tipifarnib]
How it was run: as §1

[10] = compound: FC(F)(F)c1ccc(/C=C/c2nc(COc3ccc(CCCCn4ccnn4)cc3)co2)cc1 [mubritinib]
How it was run: as §1

Measured: log2 fold change

DHX40 (UniProt Q8IX18)
active: [4] -0.289
inactive: [1] -0.033 | [2] 0.038 | [3] -0.052 | [5] -0.229 | [6] 0.118 | [7] 0.103 | [8] 0.035 | [9] 0.017 | [10] 0.084

CTSV (UniProt O60911)
inactive: [2] -0.24 | [3] 0.036 | [4] 0.142 | [5] 0.061 | [6] -0.056 | [7] 0.016 | [8] -0.002 | [9] 0.026 | [10] -0.009
active: [1] -0.696

EPHX2 (UniProt P34913)
inactive: [1] 0.131 | [2] -0.097 | [3] 0.152 | [4] -0.029 | [5] -0.041 | [6] 0.073 | [7] 0.051 | [8] 0.016 | [9] 0.065 | [10] 0.11

DNAAF2 (UniProt Q9NVR5)
inactive: [1] -0.075 | [2] 0.057 | [3] 0.023 | [4] 0.002 | [5] -0.049 | [6] 0 | [7] -0.037 | [8] 0.036 | [9] 0.004 | [10] 0.026

CYFIP1 (UniProt Q7L576)
inactive: [1] -0.064 | [2] 0.002 | [3] -0.015 | [4] -0.064 | [5] -0.05 | [6] -0.024 | [7] 0.049 | [8] -0.006 | [9] -0.011 | [10] 0.022

DLD (UniProt P09622)
active: [10] -0.429
inactive: [1] -0.028 | [2] -0.042 | [3] 0.034 | [4] -0.018 | [5] -0.025 | [6] -0.066 | [7] -0.04 | [8] 0.015 | [9] -0.008

EEA1 (UniProt Q15075)
Chain of UniProt Q15075 (Q15075 whole entry, looked up): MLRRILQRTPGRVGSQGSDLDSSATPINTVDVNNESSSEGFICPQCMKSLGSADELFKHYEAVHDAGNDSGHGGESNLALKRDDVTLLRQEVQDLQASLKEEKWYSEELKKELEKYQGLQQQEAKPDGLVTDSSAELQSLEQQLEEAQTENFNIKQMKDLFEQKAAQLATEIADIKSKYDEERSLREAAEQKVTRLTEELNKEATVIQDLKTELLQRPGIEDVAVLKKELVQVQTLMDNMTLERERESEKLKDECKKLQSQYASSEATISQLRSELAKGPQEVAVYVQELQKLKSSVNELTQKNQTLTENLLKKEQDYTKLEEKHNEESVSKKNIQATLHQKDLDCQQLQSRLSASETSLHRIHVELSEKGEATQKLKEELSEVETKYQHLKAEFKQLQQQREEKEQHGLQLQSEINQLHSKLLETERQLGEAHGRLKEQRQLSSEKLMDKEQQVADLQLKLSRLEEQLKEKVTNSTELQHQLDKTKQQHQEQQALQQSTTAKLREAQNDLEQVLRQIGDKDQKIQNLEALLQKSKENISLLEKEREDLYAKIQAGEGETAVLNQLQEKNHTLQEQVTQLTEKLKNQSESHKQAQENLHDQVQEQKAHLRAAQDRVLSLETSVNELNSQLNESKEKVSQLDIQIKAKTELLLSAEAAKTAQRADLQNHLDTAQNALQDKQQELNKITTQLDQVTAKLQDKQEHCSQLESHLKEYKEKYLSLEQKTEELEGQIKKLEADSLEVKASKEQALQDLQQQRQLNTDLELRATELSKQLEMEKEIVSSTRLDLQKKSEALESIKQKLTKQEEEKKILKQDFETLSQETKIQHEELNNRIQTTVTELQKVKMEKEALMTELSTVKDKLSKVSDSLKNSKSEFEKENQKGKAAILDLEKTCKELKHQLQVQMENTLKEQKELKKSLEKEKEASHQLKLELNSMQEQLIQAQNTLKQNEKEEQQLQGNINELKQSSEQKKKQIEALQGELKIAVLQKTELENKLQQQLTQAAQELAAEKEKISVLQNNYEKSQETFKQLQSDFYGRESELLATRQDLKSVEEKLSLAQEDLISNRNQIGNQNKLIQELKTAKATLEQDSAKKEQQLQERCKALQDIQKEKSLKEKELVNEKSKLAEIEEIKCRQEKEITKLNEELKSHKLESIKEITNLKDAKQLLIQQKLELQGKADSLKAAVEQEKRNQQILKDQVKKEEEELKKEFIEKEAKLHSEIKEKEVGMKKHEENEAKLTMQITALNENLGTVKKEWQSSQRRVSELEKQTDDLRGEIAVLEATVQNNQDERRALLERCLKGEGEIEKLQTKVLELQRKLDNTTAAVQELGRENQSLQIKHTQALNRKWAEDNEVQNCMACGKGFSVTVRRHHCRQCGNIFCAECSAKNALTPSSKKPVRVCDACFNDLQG
inactive: [1] -0.043 | [2] -0.021 | [3] 0.013 | [4] 0 | [5] 0.061 | [6] 0.004 | [7] -0.015 | [8] 0.028 | [9] 0.007 | [10] 0.041

DTYMK (UniProt P23919)
Chain of UniProt P23919 (P23919 whole entry, looked up): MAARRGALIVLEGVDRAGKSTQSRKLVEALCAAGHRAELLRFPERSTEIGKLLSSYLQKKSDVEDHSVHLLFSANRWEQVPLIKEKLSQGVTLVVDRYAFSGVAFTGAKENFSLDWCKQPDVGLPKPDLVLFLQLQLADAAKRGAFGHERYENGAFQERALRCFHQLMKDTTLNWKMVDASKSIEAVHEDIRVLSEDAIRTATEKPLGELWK
inactive: [1] 0.044 | [2] 0.007 | [3] 0.042 | [4] 0.041 | [5] -0.151 | [6] -0.029 | [7] 0.045 | [8] 0.002 | [9] -0.019 | [10] 0.078

CUX1 isoform 2 (UniProt Q13948)
inactive: [1] 0.051 | [2] 0.042 | [3] -0.001 | [4] -0.029 | [5] -0.084 | [6] 0.078 | [7] 0.072 | [8] 0.063 | [9] 0.062 | [10] 0.007

DCAF6 isoform 3 (UniProt Q58WW2)
inactive: [1] -0.071 | [2] 0.009 | [3] 0.009 | [4] 0.02 | [5] 0.008 | [6] -0.013 | [7] -0.016 | [8] 0.031 | [9] 0.027 | [10] 0.017

DHRS3 (UniProt O75911)
Chain of UniProt O75911 (O75911 whole entry, looked up): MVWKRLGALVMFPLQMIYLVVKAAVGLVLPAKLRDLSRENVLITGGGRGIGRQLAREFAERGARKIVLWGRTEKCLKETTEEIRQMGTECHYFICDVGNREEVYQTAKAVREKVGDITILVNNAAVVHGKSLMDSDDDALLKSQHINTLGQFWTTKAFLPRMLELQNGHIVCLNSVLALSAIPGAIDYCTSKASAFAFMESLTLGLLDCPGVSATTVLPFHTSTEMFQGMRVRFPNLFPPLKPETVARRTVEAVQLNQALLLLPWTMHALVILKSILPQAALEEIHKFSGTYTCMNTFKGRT
active: [7] 0.323
inactive: [1] 0.027 | [2] 0.017 | [3] 0.101 | [4] -0.031 | [5] 0.188 | [6] -0.025 | [8] 0.164 | [9] 0.012 | [10] 0.081

FAM118A (UniProt Q9NWS6)
inactive: [1] -0.076 | [2] 0 | [3] -0.092 | [4] -0.216 | [5] -0.314 | [6] -0.039 | [7] -0.019 | [8] 0.135 | [9] -0.128 | [10] 0.043

FAM241A (UniProt Q8N8J7)
Chain of UniProt Q8N8J7 (Q8N8J7 whole entry, looked up): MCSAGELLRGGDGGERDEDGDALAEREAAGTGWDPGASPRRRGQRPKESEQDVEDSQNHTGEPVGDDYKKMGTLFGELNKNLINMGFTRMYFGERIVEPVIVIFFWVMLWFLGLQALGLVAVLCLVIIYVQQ
inactive: [1] -0.143 | [2] -0.056 | [3] -0.027 | [4] 0.029 | [5] 0.02 | [6] -0.095 | [7] 0.046 | [8] 0.049 | [9] 0.008 | [10] 0.028

DHPS (UniProt P49366)
inactive: [1] 0.026 | [2] -0.057 | [3] 0.035 | [4] 0.001 | [5] 0.014 | [6] 0.004 | [7] 0.008 | [8] -0.005 | [9] -0.047 | [10] 0.061

EEF1G isoform 2 (UniProt P26641)
inactive: [1] 0.033 | [2] 0.083 | [3] -0.034 | [4] -0.03 | [5] -0.032 | [6] 0.045 | [7] -0.03 | [8] -0.05 | [9] -0.124 | [10] 0.028

EVC2 (UniProt Q86UK5)
inactive: [1] -0.08 | [2] 0.023 | [3] -0.066 | [4] -0.092 | [5] -0.043 | [6] 0.131 | [7] -0.149 | [8] -0.148 | [9] 0.162 | [10] -0.053

DCAF13 (UniProt Q9NV06)
inactive: [1] 0.178 | [2] 0 | [3] 0.006 | [4] 0.102 | [5] 0.077 | [6] -0.05 | [7] -0.249 | [8] -0.173 | [9] 0.193 | [10] -0.106

DHRS7B (UniProt Q6IAN0)
Chain of UniProt Q6IAN0 (Q6IAN0 whole entry, looked up): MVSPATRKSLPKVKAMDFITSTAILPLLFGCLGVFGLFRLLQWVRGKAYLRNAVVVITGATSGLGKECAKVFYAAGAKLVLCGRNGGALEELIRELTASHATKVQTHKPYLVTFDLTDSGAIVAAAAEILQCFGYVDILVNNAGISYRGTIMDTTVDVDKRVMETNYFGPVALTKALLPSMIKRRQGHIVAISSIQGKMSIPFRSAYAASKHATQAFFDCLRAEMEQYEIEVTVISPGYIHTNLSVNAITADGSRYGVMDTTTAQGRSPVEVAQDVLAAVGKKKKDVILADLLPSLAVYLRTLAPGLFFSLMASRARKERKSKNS
inactive: [1] 0.001 | [2] 0.213 | [3] 0.114 | [4] 0.01 | [5] -0.066 | [6] 0.056 | [7] 0.047 | [8] -0.113 | [9] 0.008 | [10] -0.023

FAM50A (UniProt Q14320)
inactive: [1] -0.035 | [2] -0.045 | [3] -0.016 | [4] -0.096 | [5] -0.134 | [6] 0.029 | [7] -0.021 | [8] 0.044 | [9] -0.031 | [10] 0.083

DDX46 (UniProt Q7L014)
Chain of UniProt Q7L014 (Q7L014 whole entry, looked up): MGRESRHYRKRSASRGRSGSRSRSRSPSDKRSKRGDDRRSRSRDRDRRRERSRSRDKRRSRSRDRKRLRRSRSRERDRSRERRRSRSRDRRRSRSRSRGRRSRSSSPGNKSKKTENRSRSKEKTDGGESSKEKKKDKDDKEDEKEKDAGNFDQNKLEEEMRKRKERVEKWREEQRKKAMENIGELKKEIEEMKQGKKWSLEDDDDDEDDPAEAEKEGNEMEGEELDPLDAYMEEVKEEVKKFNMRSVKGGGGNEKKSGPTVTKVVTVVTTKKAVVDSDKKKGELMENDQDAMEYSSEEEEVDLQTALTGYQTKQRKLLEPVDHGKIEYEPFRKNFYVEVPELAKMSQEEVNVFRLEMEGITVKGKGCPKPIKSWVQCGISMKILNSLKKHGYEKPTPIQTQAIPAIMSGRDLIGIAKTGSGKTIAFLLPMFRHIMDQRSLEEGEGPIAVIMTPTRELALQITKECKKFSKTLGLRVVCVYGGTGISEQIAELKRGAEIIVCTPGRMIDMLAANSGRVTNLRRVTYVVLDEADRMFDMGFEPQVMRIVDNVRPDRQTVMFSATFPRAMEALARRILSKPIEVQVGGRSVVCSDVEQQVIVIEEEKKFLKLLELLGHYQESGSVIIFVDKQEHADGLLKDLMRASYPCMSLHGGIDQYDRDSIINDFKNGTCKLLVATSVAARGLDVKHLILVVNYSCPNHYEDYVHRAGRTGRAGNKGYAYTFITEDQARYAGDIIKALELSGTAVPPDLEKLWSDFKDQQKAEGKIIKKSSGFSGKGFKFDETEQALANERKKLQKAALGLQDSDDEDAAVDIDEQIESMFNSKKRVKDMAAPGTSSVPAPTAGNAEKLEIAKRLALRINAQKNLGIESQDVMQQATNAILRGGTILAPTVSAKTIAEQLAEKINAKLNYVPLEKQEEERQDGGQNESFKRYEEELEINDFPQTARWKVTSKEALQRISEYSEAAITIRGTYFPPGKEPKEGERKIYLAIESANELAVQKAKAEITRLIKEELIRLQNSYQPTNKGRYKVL
inactive: [1] 0.196 | [2] 0.094 | [3] 0.271 | [5] -0.084 | [6] 0.1 | [7] 0.104 | [8] 0.102 | [9] -0.113
active: [4] -1.44 | [10] 0.604

EXOC1 (UniProt Q9NV70)
inactive: [1] 0.061 | [2] 0.025 | [3] -0.034 | [4] -0.069 | [5] -0.126 | [6] -0.051 | [7] -0.008 | [8] 0.026 | [9] -0.098 | [10] 0.032

EMD (UniProt P50402)
Chain of UniProt P50402 (P50402 whole entry, looked up): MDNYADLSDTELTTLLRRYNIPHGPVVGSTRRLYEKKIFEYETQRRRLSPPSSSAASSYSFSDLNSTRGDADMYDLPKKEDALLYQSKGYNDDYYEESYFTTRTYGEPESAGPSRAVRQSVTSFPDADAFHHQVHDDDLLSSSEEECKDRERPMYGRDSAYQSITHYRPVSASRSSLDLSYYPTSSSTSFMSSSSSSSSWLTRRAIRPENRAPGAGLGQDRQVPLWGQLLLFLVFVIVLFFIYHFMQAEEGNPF
inactive: [1] -0.167 | [2] -0.081 | [3] 0.074 | [4] -0.071 | [5] -0.017 | [6] -0.045 | [7] -0.005 | [8] -0.098 | [9] 0.087 | [10] 0.031

DNAJC1 (UniProt Q96KC8)
Chain of UniProt Q96KC8 (Q96KC8 whole entry, looked up): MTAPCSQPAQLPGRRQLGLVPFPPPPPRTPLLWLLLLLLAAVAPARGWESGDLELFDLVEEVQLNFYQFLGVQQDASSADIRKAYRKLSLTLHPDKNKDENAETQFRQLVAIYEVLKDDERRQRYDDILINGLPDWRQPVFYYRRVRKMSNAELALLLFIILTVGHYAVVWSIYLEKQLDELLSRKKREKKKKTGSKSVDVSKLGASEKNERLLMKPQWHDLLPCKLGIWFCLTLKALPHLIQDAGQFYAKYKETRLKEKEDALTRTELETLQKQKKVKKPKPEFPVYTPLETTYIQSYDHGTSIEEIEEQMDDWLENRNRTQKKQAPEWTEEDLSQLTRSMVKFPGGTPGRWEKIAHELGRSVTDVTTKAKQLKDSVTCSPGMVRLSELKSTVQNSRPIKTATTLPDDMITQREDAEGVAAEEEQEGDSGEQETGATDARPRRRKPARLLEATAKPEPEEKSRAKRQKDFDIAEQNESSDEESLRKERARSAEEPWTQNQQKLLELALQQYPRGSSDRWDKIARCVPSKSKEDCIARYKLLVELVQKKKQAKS
inactive: [1] -0.185 | [2] -0.026 | [3] -0.035 | [4] 0.016 | [5] -0.064 | [6] 0.002 | [7] 0.028 | [8] 0.047 | [9] 0.039 | [10] 0.041

EEF1AKNMT (UniProt Q8N6R0)
Chain of UniProt Q8N6R0 (Q8N6R0 whole entry, looked up): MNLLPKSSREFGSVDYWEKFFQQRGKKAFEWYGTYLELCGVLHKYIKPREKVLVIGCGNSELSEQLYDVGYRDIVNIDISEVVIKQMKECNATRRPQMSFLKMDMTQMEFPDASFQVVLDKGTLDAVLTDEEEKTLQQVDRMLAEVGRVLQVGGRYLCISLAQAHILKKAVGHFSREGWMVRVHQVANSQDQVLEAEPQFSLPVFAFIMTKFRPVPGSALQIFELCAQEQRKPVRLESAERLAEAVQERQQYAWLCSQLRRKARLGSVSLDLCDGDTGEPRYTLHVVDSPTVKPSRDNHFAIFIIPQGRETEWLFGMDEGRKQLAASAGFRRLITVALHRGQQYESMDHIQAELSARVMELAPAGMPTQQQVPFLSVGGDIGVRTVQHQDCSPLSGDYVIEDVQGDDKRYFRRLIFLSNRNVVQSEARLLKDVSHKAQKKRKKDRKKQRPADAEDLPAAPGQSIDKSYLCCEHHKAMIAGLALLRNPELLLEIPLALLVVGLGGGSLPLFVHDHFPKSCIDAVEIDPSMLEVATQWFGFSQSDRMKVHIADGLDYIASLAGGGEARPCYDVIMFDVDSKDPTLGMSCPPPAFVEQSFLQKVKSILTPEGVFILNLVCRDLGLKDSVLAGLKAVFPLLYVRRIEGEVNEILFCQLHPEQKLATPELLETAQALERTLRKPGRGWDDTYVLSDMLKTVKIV
inactive: [1] 0.067 | [2] -0.008 | [3] -0.02 | [4] -0.062 | [5] -0.118 | [6] 0.084 | [7] -0.031 | [8] 0.003 | [9] -0.154 | [10] 0.089

EXOC6 (UniProt Q8TAG9)
inactive: [1] -0.013 | [2] 0.036 | [3] -0.013 | [4] -0.196 | [5] -0.22 | [6] -0.013 | [7] 0.042 | [8] 0.028 | [9] -0.076 | [10] 0.07

DTWD1 (UniProt Q8N5C7)
inactive: [1] 0.006 | [2] -0.014 | [3] 0.057 | [4] 0 | [5] 0.001 | [6] 0.082 | [7] 0.051 | [8] -0.027 | [9] -0.02 | [10] 0.02

DUS2 (UniProt Q9NX74)
inactive: [1] -0.017 | [2] -0.025 | [3] -0.243 | [4] -0.032 | [5] -0.07 | [6] 0.014 | [7] -0.072 | [8] 0.01 | [9] 0.094 | [10] 0.045

DYRK1A isoform 2 (UniProt Q13627)
inactive: [1] -0.073 | [2] 0.02 | [3] -0.005 | [4] -0.056 | [5] -0.098 | [6] -0.047 | [7] 0.021 | [8] -0.046 | [9] -0.042 | [10] 0.034

DHX36 (UniProt Q9H2U1)
inactive: [1] 0.065 | [2] 0.015 | [3] -0.066 | [4] 0.052 | [5] -0.01 | [6] 0.045 | [7] -0.076 | [8] -0.059 | [9] 0.002 | [10] -0.128

EHD2 (UniProt Q9NZN4)
inactive: [1] -0.051 | [2] 0.008 | [3] -0.062 | [4] 0.01 | [5] -0.112 | [6] 0.003 | [7] 0.012 | [8] -0.031 | [9] -0.028 | [10] -0.061
